Among the data in publication PMC9838217, “Structure of SALL4 zinc finger domain reveals link between AT-rich DNA binding and Okihiro syndrome” are binding signal values, retold here.

Where a chain is given by its changes, count along the chain named.

One experiment deals with T1, SALL4 ZFC4 R900W (HT-SELEX) (Mus musculus, UniProt Q8BX22 870-940, R900W).
T1 sequence: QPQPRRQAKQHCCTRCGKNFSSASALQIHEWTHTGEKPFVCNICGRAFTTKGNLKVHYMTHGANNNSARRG
Description: HT-SELEX; high values mean tight binding. The following applies: protein: recombinant; vector His6-GST; dsDNA, one strand shown. Put shortly: (§1)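 DNA from a random library (1.5 µg in the first cycle, 200 ng afterwards) was incubated with purified recombinant mouse SALL4 zinc finger cluster 4, residues 870–940 (1 µg), for 10 min at room temperature in 100 µl buffer: 10 mM Tris–HCl pH 7.5, 50 mM NaCl, poly(dI-dC), DTT. Bound complexes were pulled down on Ni2+ beads, washed and PCR-amplified, and the selection was repeated for up to 6 cycles in triplicate. MiSeq reads were scanned for 6-mers, and binding signal is each canonical k-mer's read fraction as fold change over the initial random library.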
For TCGCGA, the binding signal was 0.248 ± 0.0259 fold-change vs cycle 0.

As for CGACAG, the binding signal was determined as 0.332 ± 0.0161 fold-change vs cycle 0.

Take ACAGGC: the binding signal was determined as 0.338 ± 0.0213 fold-change vs cycle 0.

In the case of CACGCA, the binding signal is 0.282 ± 0.00613 fold-change vs cycle 0.

For GCCGCA, the binding signal came to 0.0591 ± 0.00535 fold-change vs cycle 0.

Regarding TGCGCA, the binding signal was found to be 0.136 ± 0.00666 fold-change vs cycle 0.

Take CGTCGA: the binding signal was determined as 0.282 ± 0.0144 fold-change vs cycle 0.

For the sequence GCGTCA, the binding signal was found to be 0.266 ± 0.00412 fold-change vs cycle 0.

For GCCTCA, the binding signal was found to be 0.364 ± 0.0186 fold-change vs cycle 0.

As for CGTTGC, the binding signal turned out to be 0.331 ± 0.00332 fold-change vs cycle 0.

In the case of GAGCGC, the binding signal was determined as 0.088 ± 0.00871 fold-change vs cycle 0.

Regarding ACCGGC, the binding signal was determined as 0.106 ± 0.00697 fold-change vs cycle 0.

Regarding CAATAG, the binding signal was 1.34 ± 0.0439 fold-change vs cycle 0.

With CGCACA, the binding signal turned out to be 0.229 ± 0.0112 fold-change vs cycle 0.

Consider GCCCCA, for which the binding signal is 0.158 ± 0.0152 fold-change vs cycle 0.

Turning to CGACGA, the binding signal was 0.288 ± 0.00345 fold-change vs cycle 0.

As to CGGCCC, the binding signal stood at 0.0477 ± 0.00335 fold-change vs cycle 0.

Regarding CCGGCG, the binding signal was found to be 0.0367 ± 0.00313 fold-change vs cycle 0.

Regarding CGCTGA, the binding signal turned out to be 0.291 ± 0.0233 fold-change vs cycle 0.

Turning to GCGCAC, the binding signal is 0.0689 ± 0.0069 fold-change vs cycle 0.

For GCGAAC, the binding signal amounted to 0.281 ± 0.0107 fold-change vs cycle 0.

In the case of GGACCC, the binding signal came out at 0.246 ± 0.0211 fold-change vs cycle 0.

Regarding ACAGCC, the binding signal is 0.328 ± 0.00712 fold-change vs cycle 0.

For GCCTCC, the binding signal stood at 0.209 ± 0.0253 fold-change vs cycle 0.

In the case of CAGCGG, the binding signal worked out at 0.136 ± 0.019 fold-change vs cycle 0.

In the case of GTGGCA, the binding signal turned out to be 0.276 ± 0.00829 fold-change vs cycle 0.

Take AGGCCC: the binding signal turned out to be 0.169 ± 0.00192 fold-change vs cycle 0.

Consider CCTGGC, for which the binding signal is 0.162 ± 0.00687 fold-change vs cycle 0.

For the sequence ACGCTG, the binding signal came to 0.298 ± 0.0226 fold-change vs cycle 0.

Take ACCGGG: the binding signal is 0.239 ± 0.0269 fold-change vs cycle 0.

As for CGGCAC, the binding signal worked out at 0.0866 ± 0.0073 fold-change vs cycle 0.

As to CGGCGA, the binding signal came out at 0.077 ± 0.0153 fold-change vs cycle 0.

Turning to GGCCGA, the binding signal was determined as 0.0868 ± 0.00648 fold-change vs cycle 0.

Consider CTGGGC, for which the binding signal was 0.152 ± 0.021 fold-change vs cycle 0.

In the case of GCTAGC, the binding signal was 0.329 ± 0.0178 fold-change vs cycle 0.

Take AAGCGC: the binding signal was 0.162 ± 0.0133 fold-change vs cycle 0.

Take GGGCTA: the binding signal came to 0.35 ± 0.0254 fold-change vs cycle 0.

Take CCCGTC: the binding signal is 0.236 ± 0.0162 fold-change vs cycle 0.

In the case of TCGCCA, the binding signal is 0.213 ± 0.00577 fold-change vs cycle 0.

Regarding GGCGTA, the binding signal amounted to 0.242 ± 0.0221 fold-change vs cycle 0.

Another experiment has as its target T2, SALL4 ZFC4 G921D (HT-SELEX) (Mus musculus, UniProt Q8BX22 870-940, G921D).
T2 sequence: T1 sequence with W31R, G52D
Description: HT-SELEX; high values mean tight binding. The conditions noted are these: protein: recombinant; vector His6-GST; dsDNA, one strand shown. A digest of the protocol:
as §1
In the case of TCGCGA, the binding signal worked out at 0.374 ± 0.0699 fold-change vs cycle 0.

Take CGACAG: the binding signal is 0.469 ± 0.0472 fold-change vs cycle 0.

As to ACAGGC, the binding signal was 0.472 ± 0.0921 fold-change vs cycle 0.

With CACGCA, the binding signal is 0.422 ± 0.056 fold-change vs cycle 0.

Take GCCGCA: the binding signal was 0.149 ± 0.0608 fold-change vs cycle 0.

As to TGCGCA, the binding signal worked out at 0.263 ± 0.0848 fold-change vs cycle 0.

Regarding CGTCGA, the binding signal came out at 0.423 ± 0.0617 fold-change vs cycle 0.

On to GCGTCA, for which the binding signal is 0.39 ± 0.0541 fold-change vs cycle 0.

In the case of GCCTCA, the binding signal came out at 0.513 ± 0.0755 fold-change vs cycle 0.

Consider CGTTGC, for which the binding signal is 0.435 ± 0.0499 fold-change vs cycle 0.

As for GAGCGC, the binding signal was 0.196 ± 0.0698 fold-change vs cycle 0.

As for ACCGGC, the binding signal stood at 0.227 ± 0.0683 fold-change vs cycle 0.

In the case of CAATAG, the binding signal amounted to 1.31 ± 0.0578 fold-change vs cycle 0.

CGCACA: the binding signal is 0.353 ± 0.0588 fold-change vs cycle 0.

Turning to GCCCCA, the binding signal came out at 0.275 ± 0.0854 fold-change vs cycle 0.

Regarding CGACGA, the binding signal turned out to be 0.415 ± 0.0734 fold-change vs cycle 0.

Consider CGGCCC, for which the binding signal turned out to be 0.134 ± 0.0582 fold-change vs cycle 0.

Consider CCGGCG, for which the binding signal is 0.128 ± 0.0641 fold-change vs cycle 0.

For CGCTGA, the binding signal came out at 0.403 ± 0.0818 fold-change vs cycle 0.

On to GCGCAC, for which the binding signal came to 0.167 ± 0.0842 fold-change vs cycle 0.

Take GCGAAC: the binding signal amounted to 0.417 ± 0.0584 fold-change vs cycle 0.

Regarding GGACCC, the binding signal was determined as 0.387 ± 0.0656 fold-change vs cycle 0.

For ACAGCC, the binding signal is 0.462 ± 0.0935 fold-change vs cycle 0.

Turning to GCCTCC, the binding signal amounted to 0.334 ± 0.0802 fold-change vs cycle 0.

As for CAGCGG, the binding signal was found to be 0.242 ± 0.0833 fold-change vs cycle 0.

As for GTGGCA, the binding signal is 0.424 ± 0.0569 fold-change vs cycle 0.

AGGCCC: the binding signal came out at 0.296 ± 0.0789 fold-change vs cycle 0.

CCTGGC: the binding signal was 0.281 ± 0.075 fold-change vs cycle 0.

For the sequence ACGCTG, the binding signal turned out to be 0.41 ± 0.058 fold-change vs cycle 0.

On to ACCGGG, for which the binding signal stood at 0.357 ± 0.0693 fold-change vs cycle 0.

Consider CGGCAC, for which the binding signal was determined as 0.207 ± 0.0784 fold-change vs cycle 0.

Take CGGCGA: the binding signal came out at 0.177 ± 0.0705 fold-change vs cycle 0.

On to GGCCGA, for which the binding signal worked out at 0.196 ± 0.0603 fold-change vs cycle 0.

Turning to CTGGGC, the binding signal turned out to be 0.273 ± 0.0783 fold-change vs cycle 0.

On to GCTAGC, for which the binding signal came to 0.477 ± 0.0879 fold-change vs cycle 0.

Consider AAGCGC, for which the binding signal came out at 0.302 ± 0.0877 fold-change vs cycle 0.

On to GGGCTA, for which the binding signal is 0.487 ± 0.0896 fold-change vs cycle 0.

As for CCCGTC, the binding signal amounted to 0.34 ± 0.0606 fold-change vs cycle 0.

With TCGCCA, the binding signal is 0.371 ± 0.0688 fold-change vs cycle 0.

In the case of GGCGTA, the binding signal was found to be 0.377 ± 0.0541 fold-change vs cycle 0.
